Assay outcomes deposited in PubChem BioAssay by National Center for Advancing Translational Sciences (NCATS).
Pf Dd2 growth = Plasmodium falciparum Dd2 growth inhibition; actives 4.3% (n = 120,000); AID 1347417; Potency, µM (titrated, usually from 28.9 µM), most hits filed as inhibitors; P. falciparum Dd2 growth, SYBR Green, 72 h; active = well fitted inhibition curve with a large enough effect; also: nearly all actives have a fitted effect of over 65% in size
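Readout: SYBR Green fluorescence, 485 nm excitation, 535 nm emission, after ~16 h lysis at 37C. Before that, Dd2-infected red cells (2.5% hematocrit) grew 72 h with compound, 29 uM top final concentration.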
Numbers stand for hits; 0 = inactive; [ ] = another dose, or the depositor's remark. This excerpt belongs to a sample that is enriched for hits.

SMILES | Pf Dd2 growth
Cc1ccc(Cn2c(=O)n(CCc3ccc(Cl)cc3)c(=O)c3ccccc32)cc1 | 0
O=C(C1CC1)N1CCc2cc(Br)cc(S(=O)(=O)N3CCN(c4ccccc4)CC3)c21 | 0
Cc1cn2nc(C(=O)N3CCCC3)cc2c(=O)[nH]1 | 0
Cc1cn2nc(C(=O)N3CCC(NC(=O)c4cccc(C#N)c4)CC3)cc2c(=O)[nH]1 | 2.8µM
COc1ccc(-c2nn3c(=O)cc(CN4CCN(C(=O)COc5ccc(F)cc5)CC4)nc3s2)cc1 | 0
COc1ccc(-c2c(C)nn3c(N4CCN(c5cc(Cl)ccc5C)CC4)cc(C)nc23)cc1OC | 0
O=[S+]1([O-])NCC2(CCN(CC3CC3)C2)Oc2ncccc21 (configuration not stated) | 0
O=C1NCN(Cc2ccc(Cl)cc2)C12CCN(Cc1ccncc1)CC2 | 0
CC(C)CCCC1CN(C(=O)CCN2CCCO2)CCO1 (configuration not stated) | 0
CN(CC(=O)Nc1cccc(C(F)(F)F)c1)S(=O)(=O)c1ccc2[nH]c3c(c2c1)CCCC3 | 0
C[C@@H](N)C(=O)N1CCC(n2nccc2NC(=O)c2ccc3c(c2)OCO3)CC1 | 0
COc1cccc(C2Cn3nnc(-c4nc(-c5ccsc5)no4)c3CO2)c1 (configuration not stated) | 0
Cc1cc(Cl)ccc1NS(=O)(=O)c1c(C(=O)N2CCC(C)CC2)c(C)n(C)c1C | 0
Cc1cccc(NC(=O)N2CC(=O)Nc3sc4c(c3C2c2ccccc2)CCCC4)c1C (configuration not stated) | 11µM
O=C1CN(C(=O)Cc2c[nH]c3ncc(-c4ccccc4)cc23)CCN1 | 0
CCC(=O)N1CCc2cc(Br)cc(S(=O)(=O)N3CCCC(C(=O)Nc4cccc(C)c4C)C3)c21 (configuration not stated) | 5.01µM
Cc1ccc(OCc2nc(C3CCN(C(=O)c4ccncc4)CC3)no2)cc1 | 0
COc1ccc(NC(=O)c2ccco2)cc1NC(=O)C(C)(C)Oc1ccc(Cl)cc1 | 10µM
CC(=O)NCCC(=O)N1Cc2ccccc2CC2(CCCN2Cc2ccncc2)C1 (configuration not stated) | 0
C[S+](=O)([O-])N1Cc2ccccc2CC2(CCN(CC3CCOCC3)C2)C1 (configuration not stated) | 0
O=C(NCc1nc2ccccc2[nH]1)c1c(F)cccc1F | 0
COCc1nc(NCc2nc(-c3cccnc3)no2)c2cnn(C)c2n1 | 0
COC(=O)c1cc(C#N)c(N2CC[C@H](CO)[C@@H](O)C2)nc1C | 0
CCC(=O)N1CCc2cc(Br)cc(S(=O)(=O)CCC(=O)NCCc3ccccc3Cl)c21 | 11µM
O=C(Cc1ccc(F)cc1)N1C[C@@H](CO)[C@H](c2ccccn2)C1 | 0
SMILES | Pf Dd2 growth
COc1ccc(C(=O)Nc2nc3ccccc3n2CCOc2ccc(Cl)cc2)cc1 | 11µM
CCOc1ccccc1NC(=O)CSc1nc(=O)[nH]c2c1CCCC2 | 0
CCOC(=O)CSc1nc2ccc(NC(=O)c3ccc(Cl)cc3)cc2s1 | 0
COC(=O)c1ccccc1NC(=O)N1CCc2c(sc3c2CCCC3)C1c1ccc(F)cc1 (configuration not stated) | 0
CCc1ccccc1NC(=O)CCC(=O)N1CC(C)Oc2ccc(C)cc21 (configuration not stated) | 0
O=C(NC1CCCC1)N1CC(Oc2cccc(-c3nc(-c4ccccc4)no3)c2)C1 | 0[5.79 µM]
COc1ccc(-c2nn3c(=O)cc(CN4CCN(S(=O)(=O)c5ccc(C)cc5)CC4)nc3s2)cc1 | 11.2µM
O=C(NCc1ccccc1)C(=O)NCC(c1cccs1)S(=O)(=O)c1ccccc1 (configuration not stated) | 0
CC(C)CNC1(Cc2cc(CN3CCOCC3)on2)COC1 | 0
O=C1Nc2ccccc2CN(Cc2ccncc2)C12CCNCC2 | 0
O=[S+]([O-])(Nc1cccnc1)c1ccc2c(c1)OCCN(Cc1ccncc1F)C2 | 0
COc1ccc(NC(=O)CSc2nc3ccccc3n2CC(=O)Nc2cccc(C)c2C)cc1 | 0
Cc1ccc(CNc2ncnc3c2cnn3-c2ccc(Cl)cc2)cc1 | 0
COc1cc(NC(=O)N[C@H]2CO[C@H]3[C@@H]2OC[C@@H]3Nc2nccc(-c3ccc(N(C)C)cc3)n2)cc(OC)c1 | 12.6µM
COCC(=O)N1CCC(N2C(=O)C3(CCCCC3)C2c2ccccc2)CC1 (configuration not stated) | 0
O=C(NCc1cn[nH]c1-c1ccc(F)cc1)C1COc2ccccc2C1 (configuration not stated) | 0
COc1ccc(C(=O)N2CCOCCNC(=O)CC2)cc1F | 0
Cc1ccc(C(=O)N2CCC3(CC2)NC(=O)N(c2ccccc2)N3)cc1F | 0
COc1ccccc1N1CCN(C(=O)c2cc3c(s2)-c2ccccc2OC3)CC1 | 0
CN(C)c1ccc(CNC(=O)C2CCN(S(=O)(=O)c3ccc4c(c3)oc(=O)n4C)CC2)cc1 | 0
CCc1ccc(S(=O)(=O)c2nnn3c2nc(NCCOC)c2ccccc23)cc1 | 0
Cc1cccc(NC(=O)Cn2nc3n(c2=O)CCCCC3)c1 | 0
O=C(CN1C(=O)COc2ccc(C(=O)COc3ccccc3Cl)cc21)NCCc1ccccc1 | 0
Cc1ncccc1C(=O)NCC(=O)N1CCCCCNC(=O)CC1c1ccccc1 (configuration not stated) | 0
Cc1cccc(NC(=O)CSc2nc3c([nH]c4ccccc43)c(=O)n2C)c1C | 0
SMILES | Pf Dd2 growth
CN(C)CCN1CCCN(C(=O)CCc2ccccc2)c2ccccc21 | 7.08µM
Cc1ccc(-c2cccc(C(=O)N3CC[C@](C)(O)[C@H](C)C3)c2)o1 | 0
COc1ccc(-c2cccc3c2CCNC3)cc1OC | 11µM
CN1CC2(CCN(CCCOc3ccc(C(N)=O)cc3)CC2)OC1=O | 0
OCCOCCn1cnc(-c2ccccc2)c1-c1ccc(-n2cccn2)cc1 | 0
CCC(=O)N1CCc2sc(C(=O)NCCCOC)cc2C1 | 0
COc1ccc2c(c1)C1(CCN(C(=O)NC3CCCCC3)C1)C(=O)N2C (configuration not stated) | 0
CCN(CC)Cc1nc(C2(O)CCN(Cc3ccc(C(F)(F)F)cc3)CC2)cs1 | 11.2µM
CC(=O)Nc1ccc(S(=O)(=O)N[C@H]2CO[C@H]3[C@@H]2OC[C@H]3OC(=O)Nc2ccc(C(C)=O)cc2)cc1 | 0
O=C(Cn1ccnc1)N1CCC(N2C(=O)C3(CCCC3)C2c2ccccc2)CC1 (configuration not stated) | 0
CC(=O)N1CC2(CCCN(Cc3ccc(Cl)cc3)C2)Cc2ccccc21 (configuration not stated) | 0
COc1ccc(CCNC(=O)C2CCN(c3nc4ccccc4nc3C(F)(F)F)CC2)c(OC)c1 | 0
COc1cccc(-c2nc(SCC(=O)NCC3CCCO3)c(-c3ccc(F)cc3)[nH]2)c1 (configuration not stated) | 0
COc1cccc(CCC(=O)N2CCC3(CC2)CC(N(C(C)=O)C2CC2)CCO3)c1 (configuration not stated) | 0
